# Source: PubChem (Sanford-Burnham Center for Chemical Genomics)
# CYP2C9 inhib = blockers of cytochrome P450 2C9 activity – biochemical, luminescence, ADME assay, primary screen; P11712; CYP2C9 Supersomes, luciferin-H conversion; inhibition, % at 5 µM; 96,000 compounds, 20% hits; AID 777, 2007;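 active = blocking of liver enzyme CYP2C9 beyond about 50% at 5 µM, limit read from the data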
# CYP2C19 activ = human CYP2C19 activators, primary screen, biochemical, luminescence; Cytochrome P450 2C19 (Homo sapiens), P33261; 96,000 tested, under 10 active; activation factor at 5 µM; recombinant CYP2C19, luciferin-H EGE luminescence; active compounds read high; 0 = fully inhibited enzyme, 1 = untreated enzyme;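 active = activation factor of at least 2 at 5 µM in the primary screen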;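 also: 0 = wells with 2.5 mM tranylcypromine and 1 = vehicle-only wells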
# Target sequence (P33261 whole entry, looked up): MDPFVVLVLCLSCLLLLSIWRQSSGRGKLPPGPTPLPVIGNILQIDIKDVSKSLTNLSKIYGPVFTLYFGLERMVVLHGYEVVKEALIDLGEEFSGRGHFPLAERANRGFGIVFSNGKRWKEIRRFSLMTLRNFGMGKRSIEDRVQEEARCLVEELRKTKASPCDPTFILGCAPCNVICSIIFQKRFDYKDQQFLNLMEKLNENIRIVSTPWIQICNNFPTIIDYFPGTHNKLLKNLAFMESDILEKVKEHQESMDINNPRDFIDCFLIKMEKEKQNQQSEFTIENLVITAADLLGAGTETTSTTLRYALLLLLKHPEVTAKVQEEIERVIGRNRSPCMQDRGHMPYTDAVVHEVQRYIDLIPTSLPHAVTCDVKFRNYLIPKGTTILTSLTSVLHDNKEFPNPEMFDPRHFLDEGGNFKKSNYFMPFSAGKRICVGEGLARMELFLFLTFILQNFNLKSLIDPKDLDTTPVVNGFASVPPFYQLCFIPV
# CYP2C19 inh = blockers of cytochrome P450 2C19 activity – biochemical, luminescence, ADME assay, primary screen; P33261; CYP2C19 Supersomes, luciferin-H EGE luminescence, 30 min; inhibition, % at 5 µM; 96,000 compounds, 21% hits;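 active = CYP2C19 inhibition above a set limit at 5 µM in the primary screen, cut at about 50% in these data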;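 also: plate controls were negative control wells for no effect and 2.5 mM tranylcypromine positive control for full effect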
# CYP2C9 activ = human CYP2C9 activators, primary screen, biochemical, luminescence; recombinant CYP2C9, luciferin-H conversion; active compounds read high; factor 1 = untreated enzyme, 0 = blocked; activation factor at 5 µM; 96,000 compounds, 1.4% hits; Cytochrome P450 2C9 (Homo sapiens), P11712; AID 1024, 2008;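 active = activation factor of 2 or more for CYP2C9 at a 5 µM dose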;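 also: 0 = sulfaphenazole-blocked wells and 1 = vehicle-only wells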
# PLAP act = PLAP enzyme activators, biochemical, luminescence, HTS. Alkaline phosphatase, placental type (Homo sapiens), P05187. 96,000 compounds, 1.2% hits. purified PLAP enzyme, luminescent substrate read-out; active compounds read high. activation fold at 20 µM; in the data active = activation fold above about 2
# The depositor's hits bear a star. In the library only some 31% were active in any assay of this set; here they are far more common.
SMILES,CYP2C9 inhib,CYP2C19 activ,CYP2C19 inh,CYP2C9 activ,PLAP act
C/C=C/c1ccc(OCCCn2cncn2)c(OC)c1,50*,0.1,89*,0.5,1.3
COc1ccc(OC)c(S(=O)(=O)N2CCC(C(=O)NCC3CCCO3)CC2)c1 (stereo not given),-61,1.1,-10,1.6,1
COc1ccc(CNC(=O)C2CCN(S(=O)(=O)c3cc(OC)ccc3OC)CC2)cc1,-87,0.4,65*,1.9,1.1
COc1ccc(-n2cnc3c(cnn3CCC#N)c2=N)cc1,8,0.2,77*,0.9,1.1
O=C(Nc1nnc(C2CCCO2)s1)c1ccc(Br)cc1 (stereo not given),6,1.1,-8,0.9,1
CN1CCN(C(=O)c2c(O)c3cccc4c3n(c2=O)CCC4)CC1,-13,1.2,-16,1.1,1.1
COc1ccc(Sc2nc3ccccc3n3c(C(F)(F)F)nnc23)cc1,-15,0.9,8,1.1,1
CCOC(=O)N1CCC(NC(=O)Cn2cccc2C(=O)c2ccccc2)CC1,18,0.8,23,0.8,1
Cc1sc(NC(=O)CSc2nnc(COc3ccc(Cl)cc3)n2C)c(C#N)c1C,22,1,-1,0.8,0.8
COc1cccc(-c2csc3nc[nH]c(=O)c23)c1,8,0.4,59*,0.9,0.8
Nc1ccc(Sc2cc(Cl)nc(N)n2)cc1,74*,0.5,53*,0.3,1.4
O=C(Cn1cnc2ccccc21)OCC(=O)N1CCc2ccccc2C1,7,0.9,5,0.9,1
Cc1ccc(C2CC(=O)NC(SCCC(C)C)=C2C#N)cc1 (stereo not given),56*,0.6,41,0.4,0.9
O=C(COc1ccc(S(=O)(=O)N2CCCC2)cc1Cl)Nc1ccc2c(c1)OCO2,-8,0.9,6,1.1,0.9
O=C(Cc1nn[nH]n1)NCc1ccccc1Cl,5,1,2,1,0.9
CCn1c(SC(C)C)nnc1-c1c[nH]c2ccccc12,9,0.2,81*,0.9,0.9
CCn1c(C)c(/C=N/Nc2nc3ccccc3s2)c2ccccc21,4,0.8,17,1,1.1
CC(C)OC(=O)N(C)c1ccc(C(O)(C(F)(F)F)C(F)(F)F)cc1,75*,0.1,85*,0.2,1.6
Cc1ccc(S(=O)(=O)N(C)c2ccc(C(=O)O)cc2)cc1,20,1,4,0.8,1
COC(=O)c1c(C(=O)OC)c(C)n(Cc2ccco2)c1C,0,0.6,41,1,1.1
Cc1ccc(-c2nc3cc(Cl)ccc3o2)cc1,36,0.7,26,0.6,0.9
COc1cccc(C(=O)N2CCN(C3CCC(c4ccccc4)CC3)CC2)c1OC (stereo not given),-51,0.8,16,1.5,1.5
CN(C)S(=O)(=O)N1CCCN(S(=O)(=O)N(C)C)CC1,-10,1,3,1.1,0.9
COCC(C)n1c(SCC(=O)NC(=O)Nc2ccc3c(c2)OCCO3)nc2ccccc2c1=O (stereo not given),78*,0.5,52*,0.2,1.1
CC(C)COc1ccc(-c2nnc(-c3ccncc3)o2)cc1,42,0.2,78*,0.6,1.2
SMILES,CYP2C9 inhib,CYP2C19 activ,CYP2C19 inh,CYP2C9 activ,PLAP act
COc1cccc(N2CCN(C3CC(=O)N(c4ccc(F)c(Cl)c4)C3=O)CC2)c1 (stereo not given),55*,0.7,31,0.4,1.4
O=C(Nc1ccccc1N1CCCC1)c1ccc2c(c1)OCO2,53*,0.3,71*,0.5,1
COc1ccc(CCNC(=O)C2CC(c3ccccc3[N+](=O)[O-])=NO2)cc1 (stereo not given),40,0.8,21,0.6,0.9
Clc1ccc(CSc2nc3ccncc3[nH]2)cc1,89*,0,98*,0.1,1.9
CCN(CC)CCNC(=O)C12CC3CC(C)(CC(C)(C3)C1)C2,4,1,1,1,2.1*
CCCCSc1nnc(CCCCCNC(=O)OC(C)(C)C)o1,64*,0.4,64*,0.4,1.8
COCCOC(=O)C1=C(C)NC(=O)N(C(C)=O)C1c1ccc(Cl)cc1 (stereo not given),66*,0.4,58*,0.3,1
O=[N+]([O-])c1cc(/C=N/OCc2c(Cl)cccc2Cl)ccc1N1CCOCC1,37,0.9,7,0.6,1.1
CCC1(C)N=c2c(c(=O)n(C)c(=O)n2C)=NO1 (stereo not given),-12,1.1,-14,1.1,0.9
O=C(CN1C(=O)C2C3C=CC(C3)C2C1=O)Nc1nc2ccccc2[nH]1 (stereo not given),7,1,-2,0.9,1.8
COc1ccc(C(CC(=O)c2ccccc2)C2CCCCC2=O)cc1 (stereo not given),17,0.5,53*,0.8,0.9
Cn1c(=O)n(C)c2cc(C(=O)c3ccccc3)ccc21,2,0.9,8,1,1.2
O=C(CSc1nnc(CN2CCOCC2)n1-c1ccccc1)N1CCc2ccccc21,63*,0.7,27,0.4,0.7
COc1ccc(C(=O)OCC(=O)c2cc(OC)ccc2OC)c(OC)c1,-213,0.1,86*,3.1*,1.4
Cc1ccc(S(=O)(=O)c2c(N)n(CCN3CCOCC3)c3nc4ccccc4nc23)cc1C,0,0.3,72*,1,1
Cc1ccc2c(c1)C(N1CCCC1=O)CC(c1ccco1)N2 (stereo not given),29,0.2,78*,0.7,1.2
CC(C)CC(=O)c1c[nH]c(C(=O)NCCc2ccccn2)c1,-4,1.1,-6,1,1.1
CCOC(=O)N1CCN(C(=O)c2oc3ccc(S(=O)(=O)N4CCCCC4)cc3c2C)CC1,26,0.9,15,0.7,1.4
O=C(CCN1CCN(c2ccc(F)cc2)CC1)Nc1ccccc1F,60*,0.3,66*,0.4,1.6
CN(C)c1ccc(/C(=N\O)c2ccccc2)cc1,-3,0.3,73*,1,0.8
O=C(CCC1COc2ccccc2O1)NC1CCCCC1 (stereo not given),12,0.4,56*,0.9,1
COc1ccc(CC(=O)NCCN2CCCC2)cc1,5,1,2,0.9,1
CCc1ccc(NC(=O)N(CCCN2CCOCC2)C(C)c2cc3cccc(OC)c3o2)cc1 (stereo not given),68*,0.6,40,0.3,1.3
Cn1cc(C(=O)Nc2cccc(F)c2)cn1,0,1,4,1,0.8
